Measured values: PubChem BioAssay AID1159580 (chemical genetic matrix, 2015)
Out of some 5,500 compounds screened, about 2,000 (36%) were called active. Inconclusive results (about 18%) are left out. The list shows a part of the results. A number with no mark means an inactive call. Rule as the data show it: active = normalized growth mostly below about 0.91 (no sharp cut-off); inconclusive = no clear call, values can overlap the other calls; inactive = mostly above about 0.92.

Assay: chemical genetic growth profiling, strain panel (AID 1159580);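 also: tested at 20 µM; growth read once vehicle control cultures reached saturation at 30 °C; 1 = growth at the plate median or of vehicle wells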
Conditions: growth OD
[1] = S. cerevisiae deletion strains, locus YAL040C, strain CLN3, stronger effect = lower value
[2] = S. cerevisiae deletion strains, locus YCL061C, strain MRC1 (second series), stronger effect = lower value
[3] = S. cerevisiae deletion strains, locus YDR363W, strain ESC2, stronger effect = lower value
[4] = S. cerevisiae deletion strains, locus YER002W, strain NOP16, stronger effect = lower value
[5] = S. cerevisiae deletion strains, locus YGR078C, strain PAC10, stronger effect = lower value
[6] = S. cerevisiae deletion strains, locus YMR307W, strain GAS1, stronger effect = lower value
[7] = S. cerevisiae deletion strains, locus YNL153C, strain GIM3, stronger effect = lower value
[8] = S. cerevisiae deletion strains, locus YNL175C, strain NOP13, stronger effect = lower value
[9] = S. cerevisiae deletion strains, locus YNL197C, strain WHI3, stronger effect = lower value
[10] = S. cerevisiae deletion strains, locus YNL224C, strain SQS1, stronger effect = lower value
[11] = S. cerevisiae deletion strains, locus YOR083W, strain WHI5 (second series), stronger effect = lower value
[12] = S. cerevisiae deletion strains, locus YAL013W, strain DEP1, stronger effect = lower value
[13] = S. cerevisiae deletion strains, locus YBR229C, strain ROT2, stronger effect = lower value
[14] = S. cerevisiae deletion strains, locus YCL061C, strain MRC1, stronger effect = lower value
[15] = S. cerevisiae deletion strains, locus YDL101C, strain DUN1, stronger effect = lower value
[16] = S. cerevisiae deletion strains, locus YDL134C, strain PPH21, stronger effect = lower value
[17] = S. cerevisiae deletion strains, locus YDR150W, strain NUM1, stronger effect = lower value
[18] = S. cerevisiae deletion strains, locus YEL061C, strain CIN8, stronger effect = lower value
[19] = S. cerevisiae deletion strains, locus YHR030C, strain SLT2, stronger effect = lower value
[20] = S. cerevisiae deletion strains, locus YHR087W, strain rtc3, stronger effect = lower value
[21] = S. cerevisiae deletion strains, locus YJL187C, strain SWE1, stronger effect = lower value
[22] = S. cerevisiae deletion strains, locus YJR043C, strain POL32, stronger effect = lower value
[23] = S. cerevisiae deletion strains, locus YJR075W, strain HOC1, stronger effect = lower value
[24] = S. cerevisiae deletion strains, locus YLR039C, strain RIC1, stronger effect = lower value
[25] = S. cerevisiae deletion strains, locus YLR058C, strain SHM2 (second series), stronger effect = lower value
[26] = S. cerevisiae deletion strains, locus YLR085C, strain ARP6, stronger effect = lower value
[27] = S. cerevisiae deletion strains, locus YLR262C, strain YPT6, stronger effect = lower value
[28] = S. cerevisiae deletion strains, locus YML094W, strain GIM5, stronger effect = lower value
[29] = S. cerevisiae deletion strains, locus YMR219W, strain ESC1, stronger effect = lower value
[30] = S. cerevisiae deletion strains, locus YMR263W, strain SAP30, stronger effect = lower value
[31] = S. cerevisiae deletion strains, locus YNL298W, strain CLA4 (second series), stronger effect = lower value
[32] = S. cerevisiae deletion strains, locus YNL322C, strain KRE1, stronger effect = lower value
[33] = S. cerevisiae deletion strains, locus YNR030W, strain Alg12, stronger effect = lower value
[34] = S. cerevisiae deletion strains, locus YOL006C, strain TOP1, stronger effect = lower value
[35] = S. cerevisiae deletion strains, locus YPL055C, strain LGE1, stronger effect = lower value
[36] = S. cerevisiae deletion strains, locus YPL241C, strain CIN2, stronger effect = lower value
[37] = S. cerevisiae deletion strains, locus YPR135W, strain CTF4, stronger effect = lower value
[38] = S. cerevisiae deletion strains, locus YNL128W, strain TEP1, stronger effect = lower value

## CNc1cc(NS(=O)(=O)c2ccc(N)cc2)nc(NC)n1
[1]
  normalized growth: 0.991
[2]
  normalized growth: 0.986
[3]
  normalized growth: 0.974
[4]
  normalized growth: 0.98
[5]
  normalized growth: 0.994
[6]
  normalized growth: 1
[7]
  normalized growth: 1.01
[8]
  normalized growth: 0.993
[9]
  normalized growth: 0.991
[10]
  normalized growth: 0.994
[11]
  normalized growth: 0.993

## CC(C)(C)C(=O)Nc1ccc(F)cc1
[12]
  normalized growth: 1
[13]
  normalized growth: 1
[14]
  normalized growth: 0.991
[15]
  normalized growth: 0.994
[16]
  normalized growth: 1.02
[17]
  normalized growth: 0.985
[18]
  normalized growth: 1.01
[5]
  normalized growth: 0.999
[19]
  normalized growth: 1.02
[20]
  normalized growth: 1
[21]
  normalized growth: 1.01
[22]
  normalized growth: 1.01
[23]
  normalized growth: 0.962
[24]
  normalized growth: 1.07
[25]
  normalized growth: 1.01
[26]
  normalized growth: 1.05
[27]
  normalized growth: 1.01
[28]
  normalized growth: 1
[29]
  normalized growth: 1
[30]
  normalized growth: 1
[7]
  normalized growth: 0.995
[31]
  normalized growth: 1.04
[32]
  normalized growth: 0.994
[33]
  normalized growth: 1.02
[34]
  normalized growth: 1.01
[35]
  normalized growth: 0.946
[36]
  normalized growth: 1.01
[37]
  normalized growth: 0.956

## CCC(=O)Nc1cc(F)ccc1C
[12]
  normalized growth: 0.999
[13]
  normalized growth: 1
[15]
  normalized growth: 1
[16]
  normalized growth: 1
[17]
  normalized growth: 0.968
[18]
  normalized growth: 0.997
[5]
  normalized growth: 1
[19]
  normalized growth: 0.985
[20]
  normalized growth: 1.01
[22]
  normalized growth: 0.985
[23]
  normalized growth: 1
S. cerevisiae deletion strains, locus YKL190W, strain CNB1, stronger effect = lower value
  normalized growth: 1.01
[24]
  normalized growth: 1.01
[25]
  normalized growth: 1
[26]
  normalized growth: 1.02
[27]
  normalized growth: 1.01
[28]
  normalized growth: 1.01
[29]
  normalized growth: 0.997
[30]
  normalized growth: 0.996
[38]
  normalized growth: 0.998
[7]
  normalized growth: 0.987
[31]
  normalized growth: 1.01
[32]
  normalized growth: 0.997
[33]
  normalized growth: 1.01
[35]
  normalized growth: 1.09
[36]
  normalized growth: 0.89
[37]
  normalized growth: 0.987
S. cerevisiae strains, strain wild type, stronger effect = lower value
  normalized growth: 1.01

## CC(C)(C)c1ccc(NC(=O)Cc2cc(F)cc(F)c2)cc1
[12]
  normalized growth: 0.993
[13]
  normalized growth: 0.995
[14]
  normalized growth: 0.97
[15]
  normalized growth: 1.02
[17]
  normalized growth: 0.902
[18]
  normalized growth: 0.997
[5]
  normalized growth: 0.979
[19]
  normalized growth: 0.988
[20]
  normalized growth: 0.984
[21]
  normalized growth: 0.985
[22]
  normalized growth: 1
[23]
  normalized growth: 0.933
[24]
  normalized growth: 0.939
[25]
  normalized growth: 0.986
[26]
  normalized growth: 1.26 [resistant] (active)
[27]
  normalized growth: 0.941
[28]
  normalized growth: 0.994
[29]
  normalized growth: 0.988
[30]
  normalized growth: 1
[6]
  normalized growth: 1.05
[7]
  normalized growth: 0.989
[31]
  normalized growth: 0.97
[32]
  normalized growth: 0.985
[33]
  normalized growth: 0.985
[35]
  normalized growth: 0.885
[36]
  normalized growth: 0.949
[37]
  normalized growth: 1

## O=C1NCN(c2ccccc2)C12CCN(CC1COc3ccccc3O1)CC2 (configuration not stated)
[1]
  normalized growth: 1
[2]
  normalized growth: 1.01
[3]
  normalized growth: 0.998
[4]
  normalized growth: 1.02
S. cerevisiae deletion strains, locus YGR229C, strain SMI1, stronger effect = lower value
  normalized growth: 0.999
[6]
  normalized growth: 0.999
[38]
  normalized growth: 1.04
[8]
  normalized growth: 1.02
[9]
  normalized growth: 1.02
[10]
  normalized growth: 1
[11]
  normalized growth: 1.04
[35]
  normalized growth: 1.01

## N#CCOc1ccc(Cl)cc1Cl
[12]
  normalized growth: 0.99
[13]
  normalized growth: 0.97
[15]
  normalized growth: 0.976
[17]
  normalized growth: 0.95
[18]
  normalized growth: 0.99
[5]
  normalized growth: 0.965
[19]
  normalized growth: 0.95
[20]
  normalized growth: 0.977
[22]
  normalized growth: 0.975
[23]
  normalized growth: 0.915
[24]
  normalized growth: 1.07
[25]
  normalized growth: 0.954
[26]
  normalized growth: 1
[27]
  normalized growth: 1.01
[28]
  normalized growth: 0.983
[29]
  normalized growth: 0.955
[30]
  normalized growth: 0.987
[6]
  normalized growth: 1.06
[7]
  normalized growth: 0.997
[31]
  normalized growth: 1.02
[32]
  normalized growth: 0.96
[33]
  normalized growth: 0.997
[34]
  normalized growth: 1.06
[35]
  normalized growth: 1.12
[36]
  normalized growth: 0.985
[37]
  normalized growth: 0.968
